Rows were chosen to be rich in hits. Some 8.6% of all compounds tested hit in one or more screens of this group.
Lassa entry = qHTS for Inhibitors of binding or entry into cells for Lassa Virus; Lassa virus pseudotyped entry inhibition, cell-based qHTS; Potency, µM (highest dose often 49.2 µM), actives largely listed as inhibitors; hit rate 4.1% among 18,000; AID 720533, 2013
Marburg entry = qHTS for Inhibitors of binding or entry into cells for Marburg Virus; Marburg virus pseudotype entry/binding inhibition, cell-based; Potency, µM (series often up to 49.2 µM), actives largely listed as inhibitors; hit rate 6.5% among 18,000
Numbers stand for hits; i = inactive; ? = inconclusive; nt = not tested or not shown; ! = repeats disagree; [ ] = another dose, or the depositor's remark. The call rests on the fitted dose curve; tested in HEK293 cells.

SMILES | Lassa entry | Marburg entry
CCN1C(=O)c2ccccc2C1Nc1ccc(OCCN2CCCCC2)cc1 (centres undefined) | i | i
COc1ccc2c(c1)[C@@]1(OCCC=C[C@@H]1C)C(=O)N2Cc1ccc(F)cc1 | i[8.59 µM] | i[8.59 µM]
CCN1C(=NCc2cc(OC)c(OC)c(OC)c2)NC(c2cccc(F)c2)C(C(=O)OC)=C1C (centres undefined) | i[8.59 µM] | i[8.59 µM]
CCN(CC)CCOc1ccc(/C(=C(\Cl)c2ccccc2)c2ccccc2)cc1 | 14.1µM! | nt
Cc1ccc(C(C)C)c(O)c1 | i | i
COC1=C[C@H](C(=O)N[C@H]2CCCC[C@H]2NC(C)=O)[C@@]2(C)Cc3ccccc3[C@@H]2CC1=O | i[8.59 µM] | i[8.59 µM]
CS(=O)(=O)CCNCc1cc(-c2cc3c(Nc4ccc(OCc5cccc(F)c5)c(Cl)c4)ncnc3s2)cs1 | i | ?
CC1=C(C(=O)Nc2cc(Cl)c3[nH]ncc3c2)C(c2ccc(C(F)(F)F)cc2)CC(=O)N1 (centres undefined) | i | i
COc1cc(C)c(NC(=O)CN(C)C)cc1Nc1nc(Nc2cccc(F)c2C(N)=O)c2cc[nH]c2n1 | ? | 0.79µM
CC(=O)Oc1cccc(O)c1 | i | i
COC(=O)CC(Oc1c(C)n(C)c2ccccc2c1=O)c1ccccc1 (centres undefined) | i[8.59 µM] | i[8.59 µM]
COC(=O)C1=C2CCCO[C@H]2[C@@H]2[C@@H](C)[C@H](OC)c3ccccc3[C@@H]12 | i[8.59 µM] | i[8.59 µM]
O=C(Nc1cccc(C(=O)NC2CC2)c1)c1ccccc1 | i | i
O=c1oc2c(O)c(O)cc3c(=O)oc4c(O)c(O)cc1c4c23 | i | 0.996µM
O=C(Oc1ccccc1)[C@H]1O[C@H]1c1ccccc1 | nt | i[8.59 µM]
CSC[C@H]1CN(Cc2ccccc2)C(=O)[C@H]1CC(=O)Nc1ccc(Br)cc1 | i | i
C=C(C)[C@]12C[C@@H](C)[C@@]34OC(Cc5ccccc5)(O[C@@H]1[C@@H]3C=C(COC(=O)Cc1cc(OC)c(O)cc1I)C[C@]1(O)C(=O)C(C)=C[C@@H]41)O2 | 20µM | 14µM
CC1O[C@@H](O[C@@H]2C(O)C[C@H](O[C@@H]3C(O)C[C@@H](OC4CC[C@@]5(C)C6CC(O)[C@@]7(C)C(C8=CC(=O)OC8)CC[C@@]7(O)C6CC[C@@H]5C4)OC3C)OC2C)CC(O)[C@H]1O (some centres undefined) | 1µM | 0.56µM
CC[C@@]12CCCN3CCc4c(n(c5ccccc45)[C@](O)(C(=O)OC)C1)[C@H]32 | i | ?
CN(C)c1ccc2nc3ccc(=[N+](C)C)cc-3sc2c1 | 11.2µM | 3.55µM
CC(=O)OC[C@H]1O[C@H](C#CC(C)(C)C)C=C[C@H]1OC(C)=O | i[8.59 µM] | i[8.59 µM]
C[C@]12C[C@@](C)(C=C1C=Cc1ccc(F)cc1)C(=O)C[C@H]2c1ccc(F)cc1 | nt | i[8.59 µM]
C[C@@H]1CN(Cc2ccc3c(c2)CN(Cc2nc(-c4ccccc4)cs2)CCO3)C[C@H](C)O1 | i | i
Oc1ccc2c3c1O[C@H]1[C@@H](O)CC[C@]4(O)[C@H](C2)N(CC2CCC2)CC[C@@]314 | i | i
O=c1[nH]c2ccccc2n1CCCN1CCN(C(c2ccccc2)c2ccccc2)CC1 | ? | 16µM
SMILES | Lassa entry | Marburg entry
Cc1nc2sccn2c(=O)c1CCN1CCC(=C(c2ccc(F)cc2)c2ccc(F)cc2)CC1 | 35µM | ?
Clc1ccccc1C(c1ccccc1)(c1ccccc1)n1ccnc1 | 13µM | 11µM
CC(=O)Nc1cccc(C#Cc2cncnc2Nc2ccc(OCc3cccc(F)c3)c(Cl)c2)c1 | nt | 13µM
COC[C@@H](OC(C)=O)[C@H]1OCc2ccccc2[C@@H]1C=Cc1ccccc1 | i[8.59 µM] | i[8.59 µM]
Cc1ccc(S(=O)(=O)N2CCCN(S(=O)(=O)c3ccccc3Br)CC2)cc1 | nt | i
COC(=O)N[C@@H](C=Cc1ccccc1)C(C(=O)OC)=C(C)NCc1ccccc1 | i[8.59 µM] | i[8.59 µM]
CNC(=O)[C@@H]1C[C@@H](NCc2cccc(Oc3ccccc3)c2)CN1C(C)C | i | 10µM
CC[N+](CC)(CC)CCOc1ccc(/C=C\c2ccccc2)cc1 | 20µM | ?
CC(C)CON=C1C[C@@H](O)[C@@H](O)[C@@H]2[C@H]3C(=O)N(C[C@@H]4CCCO4)C(=O)[C@@H]3CC[C@@H]12 | i[8.59 µM] | i[8.59 µM]
O=C(O)c1ccc(OCCCOc2ccc(C(=O)O)cc2)cc1 | i | i
Cc1cc(C)cc([C@H]2C[C@]34CN(Cc5ccccc5)[S+](=O)([O-])[C@@H]3C[C@@H]2O4)c1 | i | i
CC(NCCC(c1ccccc1)c1ccccc1)c1ccccc1 (centres undefined) | ? | 11µM
Fc1ccc(C(OCCN2CCN(CCCc3ccccc3)CC2)c2ccc(F)cc2)cc1 | 14µM! | 7.9µM
COc1ccc2c(c1)OC/C(=C\c1ccc(OC)c(O)c1)C2=O | i | 12.6µM
COc1cc2nc(N3CCN(C(=O)OCc4ccccc4)[C@H](C(=O)NC(C)(C)C)C3)nc(N)c2cc1OC | i | 11µM
COc1cccc(-c2cc(=O)c3cc(NC(=O)c4ccc(N(C)C)cc4)ccc3[nH]2)c1 | ? | 3.98µM
CC(=O)Nc1ccc(NC(=S)NC(=O)c2ccc(C(C)(C)C)cc2)cc1 | 31.6µM | 7.08µM
NS(=O)(=O)c1ccc(Nc2cc(-c3cccc(O)c3)[nH]n2)cc1 | i | i
CNC(=O)c1ncccc1Nc1nc(Nc2cc3c(cc2OC)CCCN3C(=O)CN(C)C)nc2[nH]ccc12 | ? | 2.5µM
Cc1nn(-c2ccc(F)cc2)c(C)c1CNC(=O)c1ccc(-n2cc(NC(=O)c3ccoc3)cn2)cc1 | i | i
O=C1NCCN1CCN1CCC(c2cn(-c3ccc(F)cc3)c3ccc(Cl)cc23)CC1 | 22.4µM | 11.2µM
CC1(C)C(=O)C=C[C@@]2(C)C1CC(O)[C@]1(C)C2CC[C@@]2(C)C(c3ccoc3)OC(=O)C3O[C@]312 (some centres undefined) | ? | 12.6µM
C[C@H]1[C@@H](C(=O)N2CCCC2)CC(=NOCc2ccccc2)C(=NOCc2ccccc2)C[C@H]1c1ccccc1 | nt | i[8.59 µM]
COc1cc2c(Nc3ccc(NC(=O)c4ccccc4)cc3)ncnc2cc1OCCCN1CCOCC1 | i | ?
C=CC[C@@H]1C=C[C@H](ON=C[C@@H](N[S+](=O)([O-])c2ccc(C)cc2)[C@H](C)C=CCC(=O)OC)[C@H](CO)O1 | i[8.59 µM] | i[8.59 µM]
COC(=O)[C@@H]1CC[C@H](C)[C@@H](c2ccc(C)cc2)N1C(=O)c1ccc(C=NO[C@@H](C)c2cn([C@H](CO)Cc3ccccc3)nn2)cc1 | nt | i[8.59 µM]
N#CCCCS(=O)(=O)c1nnnn1-c1ccccc1 | i[8.59 µM] | ?
COC(=O)C1=C(C)NC(C)=C([N+](=O)[O-])C1c1ccccc1C(F)(F)F (centres undefined) | i | i
COC(=O)N[C@@H](C=Cc1ccccc1)[C@@H](C)[N+](=O)[O-] | i[8.59 µM] | i[8.59 µM]
CC(=O)OC1C[C@@]2(C)C(c3ccoc3)C[C@H]3O[C@@]32[C@@]2(C)C(=O)C(O)=C3C(C)(C)C(=O)C=C[C@]3(C)C12 (some centres undefined) | ? | 2.5µM
